MITF inh: inhibitors of human MITF; O75030; inhibition, % at 2.6 µM; actives 0.91% (n = 650,000); AlphaScreen MITF homodimerization, bead proximity signal; in the data active means inhibition above about 50%;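 further: 0% = vehicle wells with protein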
GPR151 activ: activators of human GPR151. actives 1% (n = 650,000). PathHunter beta-arrestin GPR151 cells, luminescence. Q8TDV0. activation, % at 11.2 µM; in the data active means activation above about 4.9%;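 further: 0% = median of compound wells and 100% = cells with positive control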
Target sequence (Q8TDV0 whole entry, looked up): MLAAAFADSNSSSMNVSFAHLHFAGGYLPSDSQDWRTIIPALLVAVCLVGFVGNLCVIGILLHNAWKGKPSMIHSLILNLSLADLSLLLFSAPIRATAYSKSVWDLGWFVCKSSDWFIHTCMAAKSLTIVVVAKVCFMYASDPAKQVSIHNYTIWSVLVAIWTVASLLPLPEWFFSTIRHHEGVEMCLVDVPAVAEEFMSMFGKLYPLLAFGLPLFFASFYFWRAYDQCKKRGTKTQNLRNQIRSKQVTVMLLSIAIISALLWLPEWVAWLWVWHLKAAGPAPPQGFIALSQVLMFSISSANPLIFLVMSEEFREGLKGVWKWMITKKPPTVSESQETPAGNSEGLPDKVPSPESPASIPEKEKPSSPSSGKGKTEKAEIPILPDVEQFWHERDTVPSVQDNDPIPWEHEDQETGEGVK
FBW7 act: activators of human E3 ligase FBW7 | AlphaScreen FBW7–phospho-cyclin E peptide binding, activator screen | actives 0.13% (n = 650,000) | normalized activity (activation), % at 26.1 µM | Q969H0 | AID 1259310; in the data active means normalized activity above about 1.9%;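 further: purified mutant Fbw7 with reduced substrate affinity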
TEAD-YAP inh: TEAD-YAP interaction inhibition | HEK-TIYL cells, TEAD-Gal4/YAP UAS-luciferase luminescence | actives 1.4% (n = 640,000) | AID 1259422 | inhibition, % at 9.12 µM; in the data active means inhibition above about 32%;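 further: 0% = median of test compound wells and 100% = reference inhibitor wells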
GPR151 confirm: human GPR151 activation, confirmation screen. GPR151 PathHunter beta-arrestin cells, luminescence, 90 min; % of EA-reagent control over plate median. shares compounds with GPR151 activ. 6,700 tested, under 10 active. activation, % at 11.2 µM;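 active means mean percent activation across replicates above the confirmation screen cutoff of 4.91%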
GPR119 ag: activates human GPR119 in a GPR151 counter-screen | AID 1508611 | activation, % at 11.2 µM | GPR119 PathHunter beta-arrestin cells, luminescence, 90 min; 0 = compound-well median, 100 = enzyme-acceptor control | shares compounds with GPR151 activ | actives 0.3% (n = 6,700);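 active means mean percent activation in the counterscreen above 29.09%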;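 further: counterscreen on off-target GPR119 to flag nonselective hits from the GPR151 activator screen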
* marks the source's active call; other numbers are inactive results; . = no result given. Shown are actives, neighbours in structure and some others; about 3.5% of the full set was active somewhere.

SMILES | MITF inh | GPR151 activ | FBW7 act | TEAD-YAP inh | GPR151 confirm | GPR119 ag
Oc1ccc(-c2nc(-c3cccc(C(F)(F)F)c3)c(-c3ccccc3)[nH]2)cc1 | 6.7 | 5.8* | 0.2 | 11.6 | -0.3 | -3.9
O=C(C1=C(O)C(=O)N(CCN2CCOCC2)C1c1ccco1)c1ccco1 (stereo unspecified) | 9.7 | 1.9 | 0.1 | -1.7 | . | .
CCOc1ccc(CN2CCN(Cc3ccccc3OC)CC2)cc1 | 43.8 | 0.6 | -0.1 | 9.0 | . | .
CN1CCN(c2ccc(-c3nc4ccc(C(=O)NCc5cccc(C(F)(F)F)c5)cc4s3)cc2)CC1 | -3.8 | 5.8* | 0.2 | 16.2 | -1.0 | -18.8
Cc1nc2ccccc2c(=O)n1-c1ccc(N2CCOCC2)c(C(F)(F)F)c1 | -4.9 | 5.9* | -0.1 | 8.9 | 1.2 | -3.6
COc1ccc(-c2noc(Nc3ccc(Cl)cc3)n2)cc1 | -2.1 | 8.2* | 0.0 | -21.0 | 0.0 | -0.6
Cc1ccc(S(=O)(=O)Nc2ccc(O)c3ccccc23)cc1[N+](=O)[O-] | 8.3 | -0.9 | -0.7 | -8.7 | . | .
Cc1cc2cc(C3C(C#N)=C(N)OC4=C3C(=O)CCC4)c(Cl)nc2cc1C (stereo unspecified) | -9.2 | 0.1 | 0.1 | 5.4 | . | .
COc1ccc(OC)c(CN2CCN(Cc3ccc(OC)c(OC)c3OC)CC2)c1 | 31.6 | -1.4 | -0.2 | -4.7 | . | .
CCNc1nc(Nc2ccc(NC(C)=O)cc2)c2ncn(-c3ccccc3)c2n1 | 19.5 | 0.9 | 0.2 | -8.2 | . | .
Cc1ccc(-c2csc(NC(=O)c3cccc(Oc4ccccc4)c3)n2)cc1 | 19.3 | 0.3 | 0.3 | -10.3 | . | .
O=C(COc1cccc(Br)c1)N/N=C/c1ccc([N+](=O)[O-])s1 | 5.1 | -0.8 | 0.2 | -15.5 | . | .
CC1=C/C(=N\OS(=O)(=O)c2ccccc2)C(C(C)C)=CC1=O | 19.9 | 8.5* | -0.1 | -8.6 | 0.4 | 20.1
CCOC(=O)c1c(C)n(C)c2ccc(OCC(O)Cn3nnc4ccccc43)cc12 (stereo unspecified) | 12.1 | 6.0* | -0.2 | 12.1 | 0.1 | 4.1
CCOCCn1cnc2sc(C(=O)NCc3cccnc3)c(C)c2c1=O | 10.5 | -0.2 | 0.1 | -10.9 | . | .
COc1ccc(S(=O)(=O)ON=C2C(C)=CC(=O)C=C2C)cc1 | -1.6 | -1.8 | 0.5 | 14.4 | . | .
CCCOc1ccc(/C=N/NC(=O)C(=O)Nc2ccc(OCC)cc2)cc1OCC | 5.2 | 0.1 | 0.0 | -1.1 | . | .
N#CC1=C(N)Oc2n[nH]c(-c3ccccc3)c2C1c1ccc([N+](=O)[O-])cc1Cl (stereo unspecified) | 1.3 | 1.0 | 0.2 | -19.5 | . | .
CCCCN(C)Cc1ccc(C(=O)NCc2c(C)nn(C)c2C)c(=O)[nH]1 | 2.2 | 0.4 | 0.0 | 20.9 | . | .
O=C(O)CN1C(=O)c2cccc3c(Cl)cc(Cl)c1c23 | -0.9 | 6.1* | -0.3 | -0.2 | 0.1 | 2.3
O=C(NCCSC1CCCCC1)Nc1ccccc1 | -10.4 | 5.1* | -0.1 | 0.7 | -1.0 | -17.9
Cc1sc(NC(=O)c2ccco2)c(C(c2ccccc2)N2CCOCC2)c1C (stereo unspecified) | 13.7 | -0.9 | 0.2 | 6.4 | . | .
CCC(=O)NC(c1cccs1)c1cc([N+](=O)[O-])c2cccnc2c1O (stereo unspecified) | 45.1 | 0.6 | -0.8 | 1.7 | . | .
Cc1cc(C)nc(SCC(=O)N2CCCCC2)n1 | 13.1 | 7.5* | 0.1 | -1.8 | 0.1 | 15.4
CCCOc1ccc(C2C(C(=O)OC3CCCCC3)=C(C)NC3=C2C(=O)CCC3)cc1OC (stereo unspecified) | 11.7 | 7.2* | 0.8 | 16.7 | -1.1 | -6.4
SMILES | MITF inh | GPR151 activ | FBW7 act | TEAD-YAP inh | GPR151 confirm | GPR119 ag
N#C/C(=C/c1ccc(N2CCOCC2)c([N+](=O)[O-])c1)c1nc2ccccc2[nH]1 | -25.3 | 5.2* | -0.1 | -18.9 | -1.6 | -6.1
CS(=O)(=O)N(CC(=O)Nc1cccc(F)c1)c1ccccc1Cl | 0.3 | 5.0* | -0.1 | -5.6 | 0.2 | 2.1
CC(C)(C)c1ccc(NC(=O)COC(=O)c2ccc([N+](=O)[O-])s2)cc1 | -5.0 | 6.1* | -0.2 | -9.8 | -0.8 | -6.2
Cc1ccc(C(=O)NCc2ccco2)c(Cl)c1 | -3.8 | 8.7* | 0.1 | -21.1 | -0.4 | 5.0
CCCCOC(=O)C1C2C=CC3(CN(C4CCCCC4)C(=O)C13)O2 (stereo unspecified) | 11.2 | 5.8* | 0.0 | 2.0 | 0.6 | 1.2
O=C(Cc1ccc2c(c1)OCO2)Nc1cc(Nc2ccccc2-c2nn[nH]n2)c(Cl)cn1 | 14.5 | -0.1 | 1.1 | 1.5 | . | .
O=C(CSc1nc2ccccc2[nH]1)Nc1ccccn1 | 6.5 | 0.3 | 0.2 | 13.2 | . | .
CCC(C)(C)C1CCc2c(sc(NC(=O)c3ccccc3OC)c2C(N)=O)C1 (stereo unspecified) | -3.0 | 8.1* | -0.1 | -2.6 | 0.3 | 4.9
CCOC(=O)c1[nH]c(C)c(C(=O)N2CCCCCC2)c1C | 20.1 | 1.4 | 0.9 | -7.6 | . | .
CCC(=O)Nc1nnc(SCC(=O)Nc2cccc(Cl)c2)s1 | 13.9 | 8.8* | 0.8 | 1.4 | -1.1 | -10.9
O=C(Cc1cn(-c2ccc(Nc3ccncn3)nn2)c2ccccc12)Nc1ccc2c(c1)OCO2 | -4.9 | 1.7 | 0.0 | -19.8 | . | .
CN(C)C(=O)CSc1nnc(COc2ccc(C(C)(C)C)cc2)o1 | 3.9 | 0.8 | 0.1 | -20.1 | . | .
CCOC(=O)C1=C(C)N(c2ccc(Br)cc2)C(=O)/C1=C\c1ccc(C(=O)OC)cc1 | 3.0 | 15.9* | -0.7 | -11.8 | 1.2 | 0.6
COc1ccc(C(=O)N/N=C(\C)c2ccc(OC)c(Br)c2)cc1 | 1.2 | 6.3* | 0.0 | -22.4 | -0.6 | 0.5
O=C(O)CC(NCc1ccco1)C(=O)Nc1ccc([N+](=O)[O-])cc1 (stereo unspecified) | 11.1 | -0.1 | 0.0 | 7.3 | . | .
Cc1cnc(NCc2ccc3c(c2)OCO3)nc1NCCCN1CCCC1=O | 5.6 | 5.6* | 0.5 | -5.2 | 0.7 | 2.5
Cc1nc2cc(NC(=O)c3cc(-c4ccccc4)nc4ccccc34)ccc2n1-c1ccccc1 | -6.8 | 4.1 | -0.1 | 11.3 | . | .
CC1(C)CC(=O)C(Sc2ccc(Br)cc2)=C(OC(=O)c2ccco2)C1 | 2.1 | 1.5 | 0.0 | 7.1 | . | .
S=c1nc2c(n[nH]1)c1ccccc1n2CCc1ccccc1 | 7.2 | 6.5* | -0.3 | 4.0 | 1.9 | 7.2
O=C(N/N=C/c1cc(Cl)ccc1O)c1ccco1 | -52.4 | 0.1 | 0.0 | -48.5 | . | .
COc1cccc(N2C(=O)NC(=O)/C(=C/C=C/c3ccco3)C2=O)c1 | 18.2 | 4.2 | 0.0 | 3.3 | . | .

Screening data from PubChem BioAssay.
